# Measurements taken from publication PMC7862700, “An all-to-all approach to the identification of sequence-specific readers for epigenetic DNA modifications on cytosine”.
# Columns and labels:
# Assay in all cases: DAPPL (digital affinity profiling via proximity ligation, sequencing); 10 mM Tris-HCl pH 7.5, 50 mM NaCl, 1 mM DTT, 4% glycerol, room temperature, 30 min; GST-TFs on glutathione beads, 16-mer random dsDNA library, 0.1% formaldehyde crosslink after washing; high values mean tight binding
# FEV = target: T1, FEV (Homo sapiens, UniProt Q99581 1-238); conditions: protein: recombinant; tags: N-terminal GST; dsDNA, one strand shown
# T1 sequence: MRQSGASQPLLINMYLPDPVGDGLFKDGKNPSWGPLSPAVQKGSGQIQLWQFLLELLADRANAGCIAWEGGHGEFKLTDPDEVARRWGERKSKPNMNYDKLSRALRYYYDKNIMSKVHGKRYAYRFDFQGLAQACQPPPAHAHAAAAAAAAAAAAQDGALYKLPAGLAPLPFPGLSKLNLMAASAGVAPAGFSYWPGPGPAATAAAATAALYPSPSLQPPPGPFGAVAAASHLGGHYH
# In short: (§1)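 Binding signal is each hexamer's read frequency for a factor divided by its frequency in the tag-only sample. The factors were GST-fused human transcription factors from yeast, captured on glutathione beads, DNA-barcoded and pooled with that sample. Pools were incubated with 200 nmole of a random double-stranded 16-mer DNA library in Tris/NaCl/DTT/glycerol buffer at room temperature for 30 min, then washed, crosslinked with 0.1% formaldehyde, proximity-ligated with BsaI/T4 ligase (1 h, 37 °C), PCR-amplified and sequenced on an Illumina NextSeq500.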
# ETV5 = ETV5 (Homo sapiens, UniProt P41161 1-510); conditions: protein: recombinant; tags: N-terminal GST; dsDNA, one strand shown
# ETV5, sequence (P41161 whole entry): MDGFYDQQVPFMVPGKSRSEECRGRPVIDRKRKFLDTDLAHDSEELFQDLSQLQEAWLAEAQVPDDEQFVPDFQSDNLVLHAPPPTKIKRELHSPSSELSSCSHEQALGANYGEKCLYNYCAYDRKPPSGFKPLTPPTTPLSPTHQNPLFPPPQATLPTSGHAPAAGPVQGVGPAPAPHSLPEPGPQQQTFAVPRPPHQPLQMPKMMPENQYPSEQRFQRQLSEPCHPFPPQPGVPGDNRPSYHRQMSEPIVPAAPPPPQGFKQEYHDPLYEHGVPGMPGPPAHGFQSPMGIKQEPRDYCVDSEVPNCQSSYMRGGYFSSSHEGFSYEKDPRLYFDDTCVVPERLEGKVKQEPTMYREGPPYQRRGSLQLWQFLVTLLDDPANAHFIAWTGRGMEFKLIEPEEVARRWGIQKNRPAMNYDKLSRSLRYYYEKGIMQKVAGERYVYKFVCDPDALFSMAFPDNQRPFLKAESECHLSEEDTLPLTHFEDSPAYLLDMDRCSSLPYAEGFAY
# In short: as §1
# HSF1 = HSF1 (Homo sapiens, UniProt Q00613 1-529); conditions: protein: recombinant; tags: N-terminal GST; chain copies: 3; dsDNA, one strand shown
# HSF1, sequence (Q00613 whole entry): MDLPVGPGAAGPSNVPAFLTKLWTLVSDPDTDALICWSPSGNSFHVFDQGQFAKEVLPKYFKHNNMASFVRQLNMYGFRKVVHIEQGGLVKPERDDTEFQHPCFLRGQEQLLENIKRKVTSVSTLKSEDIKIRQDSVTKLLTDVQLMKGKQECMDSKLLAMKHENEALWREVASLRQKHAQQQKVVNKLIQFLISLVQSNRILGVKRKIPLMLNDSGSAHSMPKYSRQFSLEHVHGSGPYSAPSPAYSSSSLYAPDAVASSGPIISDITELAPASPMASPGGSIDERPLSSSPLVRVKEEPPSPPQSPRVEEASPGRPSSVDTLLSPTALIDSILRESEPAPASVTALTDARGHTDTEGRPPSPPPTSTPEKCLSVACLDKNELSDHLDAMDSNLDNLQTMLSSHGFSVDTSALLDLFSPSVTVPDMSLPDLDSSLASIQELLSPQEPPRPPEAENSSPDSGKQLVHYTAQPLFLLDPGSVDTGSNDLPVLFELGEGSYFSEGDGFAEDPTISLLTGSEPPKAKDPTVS
# In short: as §1
# SPIC = target: T2, SPIC (Homo sapiens, UniProt Q8N5J4 1-248); conditions: protein: recombinant; tags: N-terminal GST; dsDNA, one strand shown
# T2 sequence: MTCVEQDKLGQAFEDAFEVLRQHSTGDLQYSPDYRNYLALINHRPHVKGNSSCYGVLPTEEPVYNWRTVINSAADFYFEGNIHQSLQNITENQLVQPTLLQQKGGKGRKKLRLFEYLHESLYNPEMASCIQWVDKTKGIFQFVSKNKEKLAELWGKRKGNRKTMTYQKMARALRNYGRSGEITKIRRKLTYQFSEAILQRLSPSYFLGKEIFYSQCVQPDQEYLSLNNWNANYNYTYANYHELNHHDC
# In short: as §1
# ELK4 = target: T3, ELK4 (Homo sapiens, UniProt P28324-2 1-405); conditions: protein: recombinant; tags: N-terminal GST; dsDNA, one strand shown
# T3 sequence: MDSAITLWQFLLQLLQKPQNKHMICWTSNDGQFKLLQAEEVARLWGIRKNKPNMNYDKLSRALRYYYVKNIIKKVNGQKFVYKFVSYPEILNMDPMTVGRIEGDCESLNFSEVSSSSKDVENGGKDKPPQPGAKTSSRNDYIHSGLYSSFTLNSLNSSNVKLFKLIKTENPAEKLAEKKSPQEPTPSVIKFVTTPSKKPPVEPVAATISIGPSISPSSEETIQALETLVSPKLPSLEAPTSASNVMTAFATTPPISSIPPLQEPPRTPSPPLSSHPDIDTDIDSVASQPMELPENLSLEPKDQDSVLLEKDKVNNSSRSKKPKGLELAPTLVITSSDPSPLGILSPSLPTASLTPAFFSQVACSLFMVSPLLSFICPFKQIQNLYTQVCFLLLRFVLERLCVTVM
# In short: as §1
# ETV2 = target: T4, ETV2 (Homo sapiens, UniProt O00321 1-342); conditions: protein: recombinant; tags: N-terminal GST; dsDNA, one strand shown
# T4 sequence: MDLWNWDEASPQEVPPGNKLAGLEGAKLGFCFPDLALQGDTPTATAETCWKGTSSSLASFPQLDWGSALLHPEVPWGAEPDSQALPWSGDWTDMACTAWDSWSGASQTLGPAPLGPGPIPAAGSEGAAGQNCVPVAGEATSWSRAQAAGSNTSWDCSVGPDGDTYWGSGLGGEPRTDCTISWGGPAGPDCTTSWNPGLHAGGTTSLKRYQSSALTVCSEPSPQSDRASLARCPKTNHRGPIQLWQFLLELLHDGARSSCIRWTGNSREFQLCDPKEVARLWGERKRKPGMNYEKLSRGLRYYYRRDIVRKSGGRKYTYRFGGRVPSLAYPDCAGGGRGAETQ
# In short: as §1
# ELF3 = target: T5, ELF3 (Homo sapiens, UniProt P78545 1-371); conditions: protein: recombinant; tags: N-terminal GST; dsDNA, one strand shown
# T5 sequence: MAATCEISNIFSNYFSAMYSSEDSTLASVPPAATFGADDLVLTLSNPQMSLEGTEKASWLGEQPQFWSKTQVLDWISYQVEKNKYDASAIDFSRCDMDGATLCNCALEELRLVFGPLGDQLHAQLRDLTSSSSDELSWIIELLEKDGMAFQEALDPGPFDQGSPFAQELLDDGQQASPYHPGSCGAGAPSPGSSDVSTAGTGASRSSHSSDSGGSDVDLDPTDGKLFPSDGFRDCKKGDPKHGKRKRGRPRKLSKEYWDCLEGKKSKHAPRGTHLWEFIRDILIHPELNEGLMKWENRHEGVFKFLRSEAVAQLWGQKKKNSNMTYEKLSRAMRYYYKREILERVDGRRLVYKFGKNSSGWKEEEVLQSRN
# In short: as §1
# CRX = CRX (Homo sapiens, UniProt O43186 1-299); conditions: protein: recombinant; tags: N-terminal GST; dsDNA, one strand shown
# CRX, sequence (O43186 whole entry): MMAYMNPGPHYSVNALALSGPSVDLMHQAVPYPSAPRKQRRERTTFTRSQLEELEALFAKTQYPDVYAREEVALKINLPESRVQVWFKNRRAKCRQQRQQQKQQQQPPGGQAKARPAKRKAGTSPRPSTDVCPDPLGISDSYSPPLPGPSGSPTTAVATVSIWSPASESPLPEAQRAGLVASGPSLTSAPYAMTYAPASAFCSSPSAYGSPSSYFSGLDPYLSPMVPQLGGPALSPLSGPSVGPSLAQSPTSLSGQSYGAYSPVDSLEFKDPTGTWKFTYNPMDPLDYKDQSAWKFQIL
# In short: as §1
# ETV1 = ETV1 (Homo sapiens, UniProt P50549 1-477); conditions: protein: recombinant; tags: N-terminal GST; dsDNA, one strand shown
# ETV1, sequence (P50549 whole entry): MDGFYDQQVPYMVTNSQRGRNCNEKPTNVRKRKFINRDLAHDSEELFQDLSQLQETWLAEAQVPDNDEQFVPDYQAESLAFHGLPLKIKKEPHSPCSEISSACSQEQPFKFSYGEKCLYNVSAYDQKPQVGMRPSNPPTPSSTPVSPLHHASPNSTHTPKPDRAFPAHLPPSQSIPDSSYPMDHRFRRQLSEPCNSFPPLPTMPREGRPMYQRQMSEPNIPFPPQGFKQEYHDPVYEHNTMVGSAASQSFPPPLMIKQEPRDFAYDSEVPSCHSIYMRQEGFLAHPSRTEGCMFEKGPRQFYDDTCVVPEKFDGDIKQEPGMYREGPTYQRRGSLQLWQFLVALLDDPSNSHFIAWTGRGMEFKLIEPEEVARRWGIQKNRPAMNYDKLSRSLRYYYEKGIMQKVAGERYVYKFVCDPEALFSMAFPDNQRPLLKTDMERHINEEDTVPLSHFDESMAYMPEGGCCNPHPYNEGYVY
# In short: as §1
# ERF = target: T6, ERF (Homo sapiens, UniProt P50548 1-548); conditions: protein: recombinant; tags: N-terminal GST; dsDNA, one strand shown
# T6 sequence: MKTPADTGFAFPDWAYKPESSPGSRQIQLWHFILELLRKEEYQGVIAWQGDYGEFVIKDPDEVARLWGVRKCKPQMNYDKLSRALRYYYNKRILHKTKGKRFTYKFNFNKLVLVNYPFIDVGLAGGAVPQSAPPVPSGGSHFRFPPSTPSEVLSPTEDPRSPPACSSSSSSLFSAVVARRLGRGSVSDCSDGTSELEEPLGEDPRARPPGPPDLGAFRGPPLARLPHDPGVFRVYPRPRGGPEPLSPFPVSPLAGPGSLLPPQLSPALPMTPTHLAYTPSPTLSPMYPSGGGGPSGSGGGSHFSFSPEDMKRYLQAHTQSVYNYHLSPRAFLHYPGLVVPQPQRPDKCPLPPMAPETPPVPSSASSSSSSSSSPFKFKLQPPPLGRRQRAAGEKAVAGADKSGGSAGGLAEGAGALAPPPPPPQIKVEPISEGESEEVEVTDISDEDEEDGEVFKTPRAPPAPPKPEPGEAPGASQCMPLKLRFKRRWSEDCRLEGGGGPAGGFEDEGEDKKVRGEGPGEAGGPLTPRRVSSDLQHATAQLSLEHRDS
# In short: as §1
# ETV3L = target: T7, ETV3L (Homo sapiens, UniProt Q6ZN32 1-361); conditions: protein: recombinant; tags: N-terminal GST; dsDNA, one strand shown
# T7 sequence: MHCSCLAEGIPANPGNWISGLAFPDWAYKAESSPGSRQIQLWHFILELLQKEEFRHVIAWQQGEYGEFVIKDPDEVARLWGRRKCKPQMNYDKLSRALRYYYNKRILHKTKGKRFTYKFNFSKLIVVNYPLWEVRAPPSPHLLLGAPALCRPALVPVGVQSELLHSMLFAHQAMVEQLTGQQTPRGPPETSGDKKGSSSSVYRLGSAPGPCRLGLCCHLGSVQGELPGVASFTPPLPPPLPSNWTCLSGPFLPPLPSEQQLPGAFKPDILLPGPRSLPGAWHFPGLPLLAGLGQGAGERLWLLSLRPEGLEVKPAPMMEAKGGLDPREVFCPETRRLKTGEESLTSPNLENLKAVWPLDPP
# In short: as §1
# ETS2 = target: T8, ETS2 (Homo sapiens, UniProt P15036 1-469); conditions: protein: recombinant; tags: N-terminal GST; dsDNA, one strand shown
# T8 sequence: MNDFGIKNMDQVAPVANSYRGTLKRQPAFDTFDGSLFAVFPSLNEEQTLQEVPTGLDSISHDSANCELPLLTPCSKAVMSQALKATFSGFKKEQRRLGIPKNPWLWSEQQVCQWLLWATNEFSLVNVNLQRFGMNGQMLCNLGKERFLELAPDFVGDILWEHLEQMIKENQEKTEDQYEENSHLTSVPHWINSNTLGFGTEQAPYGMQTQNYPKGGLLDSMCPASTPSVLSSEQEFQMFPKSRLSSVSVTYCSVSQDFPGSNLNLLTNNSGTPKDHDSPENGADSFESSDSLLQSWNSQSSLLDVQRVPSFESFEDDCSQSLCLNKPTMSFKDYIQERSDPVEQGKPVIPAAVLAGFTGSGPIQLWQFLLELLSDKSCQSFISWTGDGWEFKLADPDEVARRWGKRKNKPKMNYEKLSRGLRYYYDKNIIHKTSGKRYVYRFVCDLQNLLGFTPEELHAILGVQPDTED
# In short: as §1
# SPDEF = target: T9, SPDEF (Homo sapiens, UniProt O95238 1-335); conditions: protein: recombinant; tags: N-terminal GST; dsDNA, one strand shown
# T9 sequence: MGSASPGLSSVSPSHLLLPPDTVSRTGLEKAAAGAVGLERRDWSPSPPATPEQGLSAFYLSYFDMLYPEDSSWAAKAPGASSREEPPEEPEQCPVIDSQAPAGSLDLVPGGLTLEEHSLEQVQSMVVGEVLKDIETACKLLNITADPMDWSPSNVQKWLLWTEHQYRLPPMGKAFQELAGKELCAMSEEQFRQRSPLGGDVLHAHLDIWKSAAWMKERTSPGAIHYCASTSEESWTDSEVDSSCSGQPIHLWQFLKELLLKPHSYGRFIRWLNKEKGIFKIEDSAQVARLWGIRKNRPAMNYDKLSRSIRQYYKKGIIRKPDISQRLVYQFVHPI
# In short: as §1
# ETV7 = target: T10, ETV7 (Homo sapiens, UniProt Q9Y603 1-341); conditions: protein: recombinant; tags: N-terminal GST; dsDNA, one strand shown
# T10 sequence: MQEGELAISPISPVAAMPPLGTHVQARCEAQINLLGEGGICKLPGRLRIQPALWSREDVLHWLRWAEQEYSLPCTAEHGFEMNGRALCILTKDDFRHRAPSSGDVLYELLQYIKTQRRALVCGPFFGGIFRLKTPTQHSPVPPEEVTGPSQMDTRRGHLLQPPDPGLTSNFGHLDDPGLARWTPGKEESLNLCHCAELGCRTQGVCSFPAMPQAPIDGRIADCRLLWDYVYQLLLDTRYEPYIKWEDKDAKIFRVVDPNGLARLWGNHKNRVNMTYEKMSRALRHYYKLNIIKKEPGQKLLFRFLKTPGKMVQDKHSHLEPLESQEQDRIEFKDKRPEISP
# In short: as §1
# ELF5 = target: T11, ELF5 (Homo sapiens, UniProt Q9UKW6-2 1-255); conditions: protein: recombinant; tags: N-terminal GST; dsDNA, one strand shown
# T11 sequence: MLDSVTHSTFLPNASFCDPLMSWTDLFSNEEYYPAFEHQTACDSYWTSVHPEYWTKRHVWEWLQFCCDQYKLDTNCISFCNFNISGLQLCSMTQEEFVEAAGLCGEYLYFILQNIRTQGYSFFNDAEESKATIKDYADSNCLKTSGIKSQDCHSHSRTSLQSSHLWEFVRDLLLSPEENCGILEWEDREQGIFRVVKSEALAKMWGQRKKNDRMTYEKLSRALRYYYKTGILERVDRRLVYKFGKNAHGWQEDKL
# In short: as §1
# ETV3 = target: T12, ETV3 (Homo sapiens, UniProt P41162-2 1-143); conditions: protein: recombinant; tags: N-terminal GST; dsDNA, one strand shown
# T12 sequence: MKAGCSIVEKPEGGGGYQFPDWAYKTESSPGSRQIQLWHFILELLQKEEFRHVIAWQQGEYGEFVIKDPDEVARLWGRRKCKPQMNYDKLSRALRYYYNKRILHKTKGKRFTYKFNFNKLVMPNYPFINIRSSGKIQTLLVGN
# In short: as §1
# ETV6 = ETV6 (Homo sapiens, UniProt P41212 1-452); conditions: protein: recombinant; tags: N-terminal GST; dsDNA, one strand shown
# ETV6, sequence (P41212 whole entry): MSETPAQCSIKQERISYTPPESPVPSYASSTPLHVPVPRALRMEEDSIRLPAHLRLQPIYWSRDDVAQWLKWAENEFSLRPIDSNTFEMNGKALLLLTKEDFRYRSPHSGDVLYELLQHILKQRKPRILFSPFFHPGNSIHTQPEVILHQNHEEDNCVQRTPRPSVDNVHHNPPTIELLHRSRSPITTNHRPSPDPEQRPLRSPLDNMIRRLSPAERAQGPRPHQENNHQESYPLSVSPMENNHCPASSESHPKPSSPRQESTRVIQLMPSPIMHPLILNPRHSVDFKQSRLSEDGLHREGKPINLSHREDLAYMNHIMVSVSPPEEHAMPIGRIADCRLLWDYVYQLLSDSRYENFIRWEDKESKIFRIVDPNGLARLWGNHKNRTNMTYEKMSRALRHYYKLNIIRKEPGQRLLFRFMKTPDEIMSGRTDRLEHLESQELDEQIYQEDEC
# In short: as §1
# ELF4 = ELF4 (Homo sapiens, UniProt Q99607 1-663); conditions: protein: recombinant; tags: N-terminal GST; dsDNA, one strand shown
# ELF4, sequence (Q99607 whole entry): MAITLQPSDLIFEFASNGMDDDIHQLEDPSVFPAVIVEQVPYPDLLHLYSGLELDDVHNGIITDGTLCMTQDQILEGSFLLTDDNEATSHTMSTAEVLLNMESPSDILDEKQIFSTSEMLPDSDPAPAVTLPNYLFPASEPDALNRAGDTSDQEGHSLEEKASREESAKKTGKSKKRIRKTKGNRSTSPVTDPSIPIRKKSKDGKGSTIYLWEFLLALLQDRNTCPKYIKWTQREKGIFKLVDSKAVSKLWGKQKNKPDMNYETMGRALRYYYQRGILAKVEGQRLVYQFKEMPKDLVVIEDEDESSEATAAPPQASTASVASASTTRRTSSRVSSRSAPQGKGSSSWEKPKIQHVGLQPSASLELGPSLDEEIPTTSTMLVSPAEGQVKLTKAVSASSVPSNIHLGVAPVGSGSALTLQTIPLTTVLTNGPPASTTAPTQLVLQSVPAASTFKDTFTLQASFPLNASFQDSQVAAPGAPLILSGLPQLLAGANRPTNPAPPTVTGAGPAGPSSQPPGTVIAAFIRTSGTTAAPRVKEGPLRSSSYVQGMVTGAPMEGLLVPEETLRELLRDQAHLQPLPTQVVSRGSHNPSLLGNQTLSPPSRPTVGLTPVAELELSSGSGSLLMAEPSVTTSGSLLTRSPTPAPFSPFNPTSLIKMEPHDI
# In short: as §1
Sequence,binding signal (FEV),binding signal (ETV5),binding signal (HSF1),binding signal (SPIC),binding signal (ELK4),binding signal (ETV2),binding signal (ELF3),binding signal (CRX),binding signal (ETV1),binding signal (ERF),binding signal (ETV3L),binding signal (ETS2),binding signal (SPDEF),binding signal (ETV7),binding signal (ELF5),binding signal (ETV3),binding signal (ETV6),binding signal (ELF4)
TCAAAT,"1.1 fold enrichment (6-mer frequency, TF over GST control)","1.09 fold enrichment (6-mer frequency, TF over GST control)","1.15 fold enrichment (6-mer frequency, TF over GST control)","1.12 fold enrichment (6-mer frequency, TF over GST control)","1.04 fold enrichment (6-mer frequency, TF over GST control)","1.1 fold enrichment (6-mer frequency, TF over GST control)","1.15 fold enrichment (6-mer frequency, TF over GST control)","1.32 fold enrichment (6-mer frequency, TF over GST control)","1.13 fold enrichment (6-mer frequency, TF over GST control)","1.01 fold enrichment (6-mer frequency, TF over GST control)","1.13 fold enrichment (6-mer frequency, TF over GST control)","1.09 fold enrichment (6-mer frequency, TF over GST control)","1.11 fold enrichment (6-mer frequency, TF over GST control)","1.14 fold enrichment (6-mer frequency, TF over GST control)","1.07 fold enrichment (6-mer frequency, TF over GST control)","1.07 fold enrichment (6-mer frequency, TF over GST control)","1.07 fold enrichment (6-mer frequency, TF over GST control)",–
TAGCAG,"1.03 fold enrichment (6-mer frequency, TF over GST control)","1.04 fold enrichment (6-mer frequency, TF over GST control)","1.12 fold enrichment (6-mer frequency, TF over GST control)","1.04 fold enrichment (6-mer frequency, TF over GST control)",–,"1.06 fold enrichment (6-mer frequency, TF over GST control)",–,"1.23 fold enrichment (6-mer frequency, TF over GST control)","1.02 fold enrichment (6-mer frequency, TF over GST control)","1.11 fold enrichment (6-mer frequency, TF over GST control)","1.07 fold enrichment (6-mer frequency, TF over GST control)","1.02 fold enrichment (6-mer frequency, TF over GST control)",–,"1.07 fold enrichment (6-mer frequency, TF over GST control)","1.05 fold enrichment (6-mer frequency, TF over GST control)",–,–,"1.05 fold enrichment (6-mer frequency, TF over GST control)"
